# The source made the active and inactive calls. Where a call stands in place of a potency, no number is given. Unless noted, the call rests on the fitted dose curve; in most records, active means well fitted curve in the direction sought with a large enough effect in the repeat runs; inconclusive means weak or mixed curves; inactive means no such curve, though single readings can be large; an effect the other way counts as inactive or inconclusive.
# Key:
# [1] = qHTS assay to identify small molecule antagonists of the thyroid receptor (TR) signaling pathway - cell viability counter screen (AID 743064); further: nearly all actives have a fitted effect of over 50% in size; further: potency means the concentration at half of the fitted maximal effect
# Procedure, shortened: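 Rat GH3 pituitary tumor cells stably expressing two TR response elements driving luciferase were plated, rested 4 h, then dosed with library compounds and T3 (1 nM final). After 23.5 h at 37 °C, CellTiter-Fluor was added for 30 min and fluorescence recorded.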
# [2] = qHTS assay to identify small molecule antagonists of the thyroid receptor (TR) signaling pathway (AID 743065); further: nearly all actives have a fitted effect of over 55% in size; further: potency means the concentration at half of the fitted maximal effect
# Procedure, shortened: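 GH3.TRE-Luc rat pituitary cells carrying two TR response elements driving luciferase were plated for 4 h, given compound plus 1 nM T3 (final), and incubated 23.5 h at 37 C. ONE-Glo luminescence measured reporter inhibition; CellTiter-Fluor fluorescence tracked cytotoxicity.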
# [3] = tested on: thyroid hormone receptor (rat, GH3 cells); assay: qHTS assay to identify small molecule agonists of the thyroid receptor (TR) signaling pathway (AID 743066; calls by dose curve)
# [4] = qHTS assay to identify small molecule antagonists of the estrogen receptor alpha (ER-alpha) signaling pathway - cell viability counter screen (AID 743074; calls by dose curve; further: nearly all actives have a fitted effect of over 45% in size; further: potency means the concentration at half of the fitted maximal effect)
# [5] = target: Estrogen receptor (Homo sapiens) (UniProt P03372); assay: qHTS assay to identify small molecule agonists of the estrogen receptor alpha (ER-alpha) signaling pathway (AID 743075; calls by dose curve; further: potency means the concentration at half of the fitted maximal effect)
# Sequence of Estrogen receptor (Homo sapiens) (P03372 whole entry, looked up): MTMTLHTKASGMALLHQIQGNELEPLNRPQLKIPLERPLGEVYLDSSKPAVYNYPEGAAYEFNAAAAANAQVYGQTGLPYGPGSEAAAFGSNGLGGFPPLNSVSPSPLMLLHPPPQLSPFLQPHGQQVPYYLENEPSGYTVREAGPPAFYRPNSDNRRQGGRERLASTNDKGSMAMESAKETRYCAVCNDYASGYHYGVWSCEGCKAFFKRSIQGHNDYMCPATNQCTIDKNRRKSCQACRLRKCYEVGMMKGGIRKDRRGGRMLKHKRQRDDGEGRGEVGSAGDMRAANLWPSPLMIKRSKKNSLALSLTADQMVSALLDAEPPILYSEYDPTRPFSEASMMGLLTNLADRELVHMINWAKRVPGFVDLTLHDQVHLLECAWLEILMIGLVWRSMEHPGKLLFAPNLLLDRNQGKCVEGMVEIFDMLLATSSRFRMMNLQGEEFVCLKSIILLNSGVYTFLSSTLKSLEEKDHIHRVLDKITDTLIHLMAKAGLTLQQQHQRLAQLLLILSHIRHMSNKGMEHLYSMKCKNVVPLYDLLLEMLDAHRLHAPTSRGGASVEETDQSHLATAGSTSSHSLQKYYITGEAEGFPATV
# [6] = qHTS assay to identify small molecule antagonists of the estrogen receptor alpha (ER-alpha) signaling pathway using the BG1 cell line (AID 743080; calls by dose curve;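 further: BG1 cells stimulated with 17beta-estradiol alongside compound; nearly all actives have a fitted effect of over 25% in size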; further: potency means the concentration at half of the fitted maximal effect)
# Procedure, shortened: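 BG1Luc4E2, endogenous ER-alpha, 4xERE-luc; 5 d charcoal-stripped FBS, phenol red free; 24 h plating; cpd + 17beta-estradiol 21.5 h, 37 C/5% CO2; CellTiter-Fluor viability 30 min, then ONE-Glo luciferase 30 min RT.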
# [7] = qHTS assay to identify small molecule antagonists of the estrogen receptor alpha (ER-alpha) signaling pathway using the BG1 cell line - cell viability counter screen (AID 743081);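 further: compound given together with 17beta-estradiol as the ER stimulus; nearly all actives have a fitted effect of over 45% in size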; further: potency means the concentration at half of the fitted maximal effect
# [8] = qHTS assay to identify aromatase inhibitors - cell viability counter screen (AID 743084);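 further: cells stimulated with testosterone during compound exposure; nearly all actives have a fitted effect of over 55% in size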; further: potency means the concentration at half of the fitted maximal effect
# [9] = target: Aryl hydrocarbon receptor (Homo sapiens) (UniProt P35869); assay: qHTS assay to identify small molecule that activate the aryl hydrocarbon receptor (AhR) signaling pathway (AID 743085);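 further: HG2L7.5c1 human HepG2 liver cells with stably integrated DRE-driven firefly reporter; series mostly up to about 70 µM; nearly all actives have a fitted effect of over 15% in size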
# Sequence of Aryl hydrocarbon receptor (Homo sapiens) (P35869 whole entry, looked up): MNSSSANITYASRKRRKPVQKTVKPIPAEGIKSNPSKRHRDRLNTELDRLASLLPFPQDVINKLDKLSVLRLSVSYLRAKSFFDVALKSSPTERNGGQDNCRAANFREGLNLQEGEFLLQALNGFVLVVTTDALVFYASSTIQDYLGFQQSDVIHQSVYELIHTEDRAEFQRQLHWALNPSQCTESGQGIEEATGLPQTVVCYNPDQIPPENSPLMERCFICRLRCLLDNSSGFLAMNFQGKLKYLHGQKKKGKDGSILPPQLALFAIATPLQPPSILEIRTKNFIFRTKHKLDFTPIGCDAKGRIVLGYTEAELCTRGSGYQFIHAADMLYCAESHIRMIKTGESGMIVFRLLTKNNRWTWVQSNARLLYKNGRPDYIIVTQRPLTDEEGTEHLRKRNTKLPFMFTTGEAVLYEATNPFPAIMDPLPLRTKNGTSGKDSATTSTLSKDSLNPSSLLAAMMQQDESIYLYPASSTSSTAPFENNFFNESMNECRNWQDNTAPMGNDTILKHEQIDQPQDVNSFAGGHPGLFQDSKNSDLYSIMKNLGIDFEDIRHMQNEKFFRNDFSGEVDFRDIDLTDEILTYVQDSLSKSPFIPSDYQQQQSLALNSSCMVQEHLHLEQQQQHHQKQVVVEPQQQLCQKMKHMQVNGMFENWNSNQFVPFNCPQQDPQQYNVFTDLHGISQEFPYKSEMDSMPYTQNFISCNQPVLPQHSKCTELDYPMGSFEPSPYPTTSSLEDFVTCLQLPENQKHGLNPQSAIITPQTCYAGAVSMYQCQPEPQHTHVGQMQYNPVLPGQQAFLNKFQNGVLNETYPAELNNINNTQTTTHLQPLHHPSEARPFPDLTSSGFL
# Procedure, shortened: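 Compounds were tested in HepG2 hepatocellular carcinoma cells harbouring a stably integrated luciferase gene under control of 20 DREs. Increased reporter signal after 24 h treatment at 37C was taken as AhR activation.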
# [10] = qHTS assay to identify small molecule that activate the aryl hydrocarbon receptor (AhR) signaling pathway - cell viability counter screen (AID 743086); further: nearly all actives have a fitted effect of over 45% in size; further: potency means the concentration at half of the fitted maximal effect
# Procedure, shortened: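 HepG2-AhR-luc (HG2L7.5c1) cells, 4000/well, were preincubated 5 h at 37C, exposed to compound in qHTS format for 24 hr at 37C, then given CellTiter-Fluor for 30 min; viability was read as fluorescence in the reporter wells.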
# [11] = qHTS assay for small molecule agonists of the antioxidant response element (ARE) signaling pathway - cell viability counter screen (AID 743203; calls by dose curve; further: nearly all actives have a fitted effect of over 55% in size; further: potency means the concentration at half of the fitted maximal effect)
# Procedure, shortened: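 Cells (ARE-bla HepG2, 2,000/well) receive DMSO-dissolved compounds after a 5 hrs rest. Plates incubate 16 hrs at 37C/5% CO2. CellTiter-Glo luminescence is then recorded after 30 min at room temperature.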
# [12] = qHTS assay for small molecule activators of the heat shock response signaling pathway - cell viability counter screen (AID 743209); further: nearly all actives have a fitted effect of over 50% in size; further: potency means the concentration at half of the fitted maximal effect
# Procedure, shortened: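 Quantitative HTS format, Tox21 10K library. HeLa cells carrying an HSE-driven beta-lactamase reporter were treated 5 h at 37 C, then assessed for viability by CellTiter-Glo luminescence.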
# Aromatase (Homo sapiens) = Aromatase (Homo sapiens) (UniProt P11511); assay: qHTS assay to identify aromatase inhibitors (AID 743083); further: nearly all actives have a fitted effect of over 55% in size; further: potency means the concentration at half of the fitted maximal effect
# Sequence of Aromatase (Homo sapiens) (P11511 whole entry, looked up): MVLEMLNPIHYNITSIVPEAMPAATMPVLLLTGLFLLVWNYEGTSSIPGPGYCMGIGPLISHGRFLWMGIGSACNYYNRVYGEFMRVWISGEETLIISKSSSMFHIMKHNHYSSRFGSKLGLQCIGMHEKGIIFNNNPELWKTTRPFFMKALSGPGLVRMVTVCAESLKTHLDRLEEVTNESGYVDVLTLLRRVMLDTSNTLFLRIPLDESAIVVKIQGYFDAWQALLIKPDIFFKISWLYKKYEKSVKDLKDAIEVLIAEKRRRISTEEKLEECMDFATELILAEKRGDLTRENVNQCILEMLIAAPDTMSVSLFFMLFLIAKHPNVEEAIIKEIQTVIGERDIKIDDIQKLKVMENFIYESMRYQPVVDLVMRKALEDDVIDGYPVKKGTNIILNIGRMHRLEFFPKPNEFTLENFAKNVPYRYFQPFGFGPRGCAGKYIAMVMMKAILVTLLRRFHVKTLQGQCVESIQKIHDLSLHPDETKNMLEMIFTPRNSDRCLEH
# [13] = target: Peroxisome proliferator-activated receptor gamma (Homo sapiens) (UniProt P37231); assay: qHTS assay to identify small molecule agonists of the peroxisome proliferator-activated receptor gamma (PPARg) signaling pathway (AID 743094; active means well fitted activation curve with a large enough effect in the signal ratio in the repeat runs, not every such curve was filed as active; inconclusive means weak or mixed curves, or effect the other way; inactive means no such curve, though single readings can be large or run the other way; the % refers to the signal ratio)
# Sequence of Peroxisome proliferator-activated receptor gamma (Homo sapiens) (P37231 whole entry, looked up): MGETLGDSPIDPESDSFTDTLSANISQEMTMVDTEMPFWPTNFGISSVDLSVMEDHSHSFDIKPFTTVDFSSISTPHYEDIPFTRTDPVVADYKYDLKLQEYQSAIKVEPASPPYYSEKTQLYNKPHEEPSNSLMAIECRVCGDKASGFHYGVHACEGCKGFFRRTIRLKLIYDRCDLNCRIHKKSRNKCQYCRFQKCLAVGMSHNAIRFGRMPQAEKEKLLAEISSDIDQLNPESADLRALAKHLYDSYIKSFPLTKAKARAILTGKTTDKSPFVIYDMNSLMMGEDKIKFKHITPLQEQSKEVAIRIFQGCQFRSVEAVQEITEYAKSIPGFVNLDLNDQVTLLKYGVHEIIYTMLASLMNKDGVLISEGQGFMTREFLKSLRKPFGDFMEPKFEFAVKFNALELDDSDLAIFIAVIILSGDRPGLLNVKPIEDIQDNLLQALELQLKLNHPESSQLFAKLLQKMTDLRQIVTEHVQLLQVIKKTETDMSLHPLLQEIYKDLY
# Procedure, shortened: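 Stably transfected HEK293H cells (GeneBLAzer PPARg UAS-bla) were incubated with test substances for 17 h at 37C after a 5 h pre-incubation; beta-lactamase activity was then detected by FRET substrate fluorescence.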
# [14] = qHTS assay to identify small molecule antagonists of the peroxisome proliferator-activated receptor gamma (PPARg) signaling pathway - cell viability counter screen (AID 743194); details: Potency: co-treated with 50 nM rosiglitazone; further: nearly all actives have a fitted effect of over 55% in size; further: potency means the concentration at half of the fitted maximal effect
# Procedure, shortened: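 PPARg-UAS-bla HEK293H cells were plated, rested 5 h at 37 C, then treated with compounds plus rosiglitazone (50 nM final) for 17 h at 37 C; viability was then read by CellTiter-Glo luminescence after 30 min at room temperature.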
# [15] = qHTS assay for small molecule agonists of the antioxidant response element (ARE) signaling pathway (AID 743202; active means well fitted activation curve with a large enough effect in the signal ratio in the repeat runs, not every such curve was filed as active; inconclusive means weak or mixed curves, or effect the other way; inactive means no such curve, though single readings can be large or run the other way; the % refers to the signal ratio; further: potency means the concentration at half of the fitted maximal effect)
# Procedure, shortened: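 Read-out: LiveBLAzer B/G FRET substrate fluorescence after 2 h at room temperature, following 16 h compound treatment at 37 C of HepG2 cells carrying an ARE-driven beta-lactamase reporter.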
# [16] = qHTS assay for small molecule activators of the heat shock response signaling pathway (AID 743210; active means well fitted activation curve with a large enough effect in the signal ratio in the repeat runs, with a control signal flat, not every such curve was filed as active; inconclusive means weak or mixed curves; the % refers to the signal ratio; further: series mostly up to about 63 µM)
# Procedure, shortened: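 HSE-bla HeLa cells (beta-lactamase reporter under heat shock response elements) were exposed to compounds for 5 h at 37 C, then loaded with LiveBLAzer B/G FRET substrate for 2.5 h at room temperature before fluorescence reading.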
# [17] = target: Peroxisome proliferator-activated receptor gamma (Homo sapiens) (UniProt P37231); assay: qHTS assay to identify small molecule antagonists of the peroxisome proliferator-activated receptor gamma (PPARg) signaling pathway (AID 743191; calls by dose curve; further: nearly all actives have a fitted effect of over 30% in size; further: potency means the concentration at half of the fitted maximal effect)
# Procedure, shortened: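 GeneBLAzer PPARg UAS-bla HEK293H cells carrying a UAS-driven beta-lactamase reporter were plated at 3000 cells/well, preincubated 5 h at 37C, then given compound for 17 h at 37C; LiveBLAzer B/G FRET substrate was read after 1 h at room temperature.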
# [18] = target: Estrogen receptor (Homo sapiens) (UniProt P03372); assay: qHTS assay to identify small molecule agonists of the estrogen receptor alpha (ER-alpha) signaling pathway using the BG1 cell line (AID 743079); further: nearly all actives have a fitted effect of over 20% in size
# [19] = target: Estrogen receptor (Homo sapiens) (UniProt P03372); assay: qHTS assay to identify small molecule antagonists of the estrogen receptor alpha (ER-alpha) signaling pathway (AID 743069; active means well fitted curve in the direction sought with a large enough effect in the signal ratio in the repeat runs, not every such curve was filed as active; inconclusive means weak or mixed curves, or effect the other way; inactive means no such curve, though single readings can be large or run the other way; the % refers to the signal ratio; further: potency means the concentration at half of the fitted maximal effect)
# Procedure, shortened: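 HEK293 cells stably carrying an ER-alpha-UAS-bla beta-lactamase reporter were pre-cultured overnight in 2% charcoal-stripped FBS medium. Test compounds in DMSO were added together with 17beta-estradiol for 18 hr at 37C. Read-out was fluorescence after 2 hr with LiveBLAzer B/G FRET substrate at room temperature.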
Structure (SMILES),Potency [1],Potency [2],Potency [3],Potency [4],Potency [5],Potency [6],Potency [7],Potency [8],Potency [9],Potency [10],Potency [11],Potency [12],Potency (Aromatase (Homo sapiens)),Potency [13],Potency [14],Potency [15],outcome [16],Potency [17],Potency [18],Potency [19]
OC(c1ccc(Cl)cc1)(c1ccc(Cl)cc1)c1cccnc1,61.1 µM (active),54.5 µM (active),inactive,inactive,inactive,inactive,inactive,inactive,inactive,inactive,61.1 µM (active),inactive,,,,,,,,
O=Cc1ccc(Cl)cc1Cl,inactive,inactive,inactive,inactive,,,inactive,inactive,inactive,inactive,inactive,inactive,inactive,inactive,inactive,inactive,inactive,,,
C=CC(=O)OC,inactive,inactive,inactive,inactive,,,inactive,inactive,inactive,inactive,inactive,inactive,inactive,,,inactive,inactive,,,
O=C1c2ccccc2C(=O)C1C(=O)C(c1ccccc1)c1ccccc1,inactive,inactive,inactive,inactive,,,inactive,inactive,,inactive,inactive,inactive,inactive,inactive,,,inactive,,,
C=CCN1CC[C@]23c4c5ccc(O)c4O[C@H]2C(=O)CC[C@@]3(O)[C@H]1C5,inactive,inactive,inactive,inactive,,,inactive,inactive,inactive,inactive,inactive,inactive,inactive,,inactive,inactive,inactive,,,
COC1=CC(=O)O[C@@H](CCc2ccccc2)C1,inactive,inactive,inactive,inactive,,,inactive,,inactive,inactive,inactive,inactive,inactive,,inactive,,inactive,,,
O=[N+]([O-])c1cc(C(F)(F)F)cc([N+](=O)[O-])c1Cl,61.4 µM (active),inactive,inactive,inactive,inactive,inactive,,inactive,,,inactive,inactive,inactive,,inactive,,inactive,inactive,,
CN1C(=O)NC(=O)C(C)(C2=CCCCC2)C1=O (stereo unspecified),inactive,inactive,inactive,inactive,,,inactive,inactive,inactive,inactive,inactive,inactive,inactive,,inactive,inactive,inactive,,,
Nc1nc(N)nc(N)n1,inactive,inactive,inactive,inactive,,,inactive,inactive,inactive,inactive,inactive,inactive,inactive,inactive,,inactive,inactive,inactive,,
CC(C)(Cl)[N+](=O)[O-],inactive,inactive,inactive,inactive,,,inactive,inactive,inactive,inactive,inactive,inactive,inactive,inactive,inactive,inactive,inactive,inactive,,
CCCCCCCCOC(=O)c1ccc(C(=O)OCCCCCCCC)c(C(=O)OCCCCCCCC)c1,inactive,inactive,inactive,inactive,,,inactive,inactive,inactive,inactive,inactive,inactive,inactive,inactive,inactive,,,inactive,,
C=COC(C)=O,inactive,inactive,inactive,inactive,,,inactive,inactive,,inactive,inactive,inactive,inactive,inactive,inactive,inactive,inactive,inactive,,
Clc1cccc2ccccc12,inactive,inactive,inactive,inactive,,,inactive,inactive,,inactive,inactive,inactive,inactive,,inactive,inactive,inactive,,,
CC(=O)c1cc2c(cc1C)C(C)(C)C(C)CC2(C)C (stereo unspecified),inactive,inactive,inactive,inactive,,,inactive,,,inactive,inactive,,54.5 µM (active),inactive,inactive,,inactive,,,
CN1C[C@H](CNC(=O)OCc2ccccc2)C[C@@H]2c3cccc4c3c(cn4C)C[C@H]21,9.44 µM (active),10.6 µM (active),,inactive,inactive,inactive,,,,29.8 µM (active),33.5 µM (active),inactive,,,,,inactive,inactive,,
O=C(NC(=O)c1c(F)cccc1F)Nc1cc(Cl)c(Oc2ncc(C(F)(F)F)cc2Cl)c(Cl)c1,58.5 µM (active),8.27 µM (active),inactive,,inactive,,inactive,inactive,inactive,inactive,,inactive,,,inactive,,,,,
[O-][Cl+]O,inactive,inactive,inactive,,inactive,inactive,inactive,inactive,inactive,inactive,inactive,inactive,inactive,inactive,inactive,,inactive,inactive,inactive,
CC1C(=O)C[C@]2(C(C)C)C[C@H]12 (stereo partly specified),inactive,inactive,inactive,,,,inactive,inactive,inactive,inactive,inactive,inactive,inactive,inactive,inactive,inactive,inactive,inactive,,
NS(=O)(=O)C(F)(F)C(F)(F)C(F)(F)C(F)(F)C(F)(F)C(F)(F)C(F)(F)C(F)(F)F,61.1 µM (active),61.1 µM (active),inactive,,43.6 µM [inconclusive] (active),,,inactive,inactive,inactive,68.6 µM (active),49 µM (active),inactive,inactive,43.6 µM (active),,,,inactive,
CC(C)(C)c1cc([N+](=O)[O-])cc([N+](=O)[O-])c1O,8.61 µM (active),3.43 µM (active),,,,,21.6 µM (active),17.2 µM (active),inactive,27.2 µM (active),,,15.3 µM (active),,0.435 µM (active),,,,,
CCOP(=O)(OCC)Oc1ccc([N+](=O)[O-])cc1,inactive,inactive,inactive,inactive,,,inactive,inactive,inactive,inactive,inactive,inactive,,,,,inactive,22.1 µM (active),,
O=C(O)C1(c2ccc3c(c2)OC[C@H](Cc2ccc(-c4ccccc4)cc2)[C@H]3O)CCCC1,61.1 µM (active),54.5 µM (active),,54.9 µM (active),,,inactive,inactive,inactive,inactive,,,inactive,,,,,,,
CCOC(=O)[C@]1(c2ccccc2)Oc2ccccc2[C@@H]1N,68.6 µM (active),68.6 µM (active),,,,,,inactive,inactive,inactive,,inactive,27.3 µM (active),,inactive,,inactive,inactive,,
O=S1(=O)OC(c2cc(Br)c(O)c(Br)c2)(c2cc(Br)c(O)c(Br)c2)c2ccccc21,49.9 µM (active),28.1 µM (active),inactive,,inactive,,22.3 µM (active),25 µM (active),,28.1 µM (active),,,22.3 µM (active),,,inactive,inactive,inactive,,
C/C(=C\c1ccccc1)[N+](=O)[O-],13.7 µM (active),6.86 µM (active),,,inactive,,,21.7 µM (active),inactive,,15.4 µM (active),,19.3 µM (active),,21.9 µM (active),,,,,2.45 µM [cytotoxic] (active)
CO/C=C(/C(=O)OC)c1ccccc1COc1cccc(C(F)(F)F)n1,inactive,0.432 µM (active),inactive,,1.38 µM [inconclusive] (active),2.17 µM (active),,61.1 µM (active),inactive,inactive,,inactive,68.5 µM (active),,,,inactive,4.36 µM (active),,
CO/N=C(/C(=O)OC)c1ccccc1COc1ccccc1C,inactive,3.06 µM (active),inactive,,,,inactive,,inactive,inactive,inactive,inactive,,,inactive,19.3 µM (active),inactive,,inactive,
COC(=O)C(Br)CBr (stereo unspecified),inactive,inactive,,inactive,inactive,inactive,inactive,inactive,inactive,inactive,inactive,inactive,inactive,,,,inactive,,inactive,inactive

# — PubChem BioAssay (Tox21)
